The panel holds about 83,000 compounds, 20% with a hit somewhere; the sample as a whole holds those more often.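 The endpoint reported here, percent growth, reads 100 for growth as untreated, 0 for no net growth and -100 for all cells dead.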 Activity calls are given as the source filed them. Rule for the calls: active = growth percent below 10; inactive = the rest.
system: CAKI-1 renal; experiment: NCI-60 one-dose screen, 48 h (100 = growth as untreated, 0 = no growth, -100 = all killed); settings: 10 µM unless noted

| SMILES | growth |
| --- | --- |
| Cn1c(/C(C#N)=C/c2ccc3ccccc3c2)cc2ccccc21 | 28.5% (inactive) |
| Cn1cc(-c2nc(-c3c[nH]c4ncccc34)cs2)c2cc(F)ccc21 | 12.8% (inactive) |
| CC(=O)N1N=C(c2ccc(C)cc2)CC1c1ccc(Oc2ccc(Br)cc2)cc1 (centres undefined) | 74.6% (inactive) |
| NC1=NN=C2N(N)C(=O)c3cnn(-c4ccccc4)c3N2c2nc(-c3ccccc3)cc(-c3ccccc3)c21 | 86.8% (inactive) |
| Fc1ccc2nc(-c3cc(-c4ccc5c(c4)OCO5)n[nH]3)[nH]c2c1 | 41% (inactive) |
| CN(C)c1ccc(-c2ccc(-c3ccc(C(=N)N)c(F)c3)s2)cc1 | -87.9% (active) |
| Cc1c(C)c2c(c(C)c1NC(=O)CCCCCCC(=O)O)CCC(C)(CCCC(C)CCCC(C)CCCC(C)C)O2 (centres undefined) | 100% (inactive) |
| Cc1cc(C)nc(NC(N)=NCCc2ccccc2)n1 | 93.6% (inactive) |
| C=C(C)[C@@H]1CC[C@]2(C(=O)O)CC[C@]3(C)[C@H](CC[C@@H]4[C@@]5(C)C/C(=C/c6ccc(OC)cc6)C(=O)C(C)(C)[C@@H]5CC[C@]43C)[C@@H]12 | 23.8% (inactive) |
| COc1ccc2[nH]cc(-c3nc(-c4c[nH]c5ncccc45)cs3)c2c1 | 4.05% (active) |
| CCc1ccc(-c2ccc(Nc3ccccc3)nn2)cc1S(N)(=O)=O | 92.6% (inactive) |
| Cn1cccc1/C=C1/SC(=S)N(CCc2ccc(O)cc2)C1=O | 44.7% (inactive) |
| CN1CCN(CCOc2ccc(-c3cnc4c(-c5ccccc5F)cnn4c3)cc2)CC1 | 45.8% (inactive) |
| O=c1c(CNc2ccc(S(=O)(=O)Nc3ncccn3)cc2)coc2ccccc12 | 130% (inactive) |
